Source: PubChem BioAssay (National Center for Advancing Translational Sciences (NCATS))
CtBP-E1A inh – CtBP/E1A binding inhibition; hit rate 0.49% among 340,000; activity change, % (test concentration not listed); AID 651724; AlphaScreen GST-E1A/His-CtBP binding, 1536-well; hits give low values; in the data active = activity change below about -65%; inconclusive = mostly about -30% to -63%; also: % is scaled to controls: 0 for no effect and ±100 for the full control effect
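AlphaScreen with 125 nM GST-E1A and 125 nM His-CtBP (5X stocks) in Tris pH 8.0, 300 mM NaCl, BSA, Tween 20, TCEP. Compounds preincubated 2 h at 37 deg C, then glutathione donor/nickel acceptor beads added for 1 h at 37 deg C in dark.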
JMJD2A Tudor – blocks the human JMJD2A Tudor domain | Potency, µM (titrated, usually from 114 µM), for inactives: at the top dose activity change, negative = inhibition, most hits filed as inhibitors | AlphaScreen JMJD2A-Tudor / H3K4me3 peptide binding | hit rate 4.4% among 390,000 | O75164; also: potency is read from the fitted curve at half-maximal effect; % is scaled to controls: 0 for no effect and ±100 for the full control effect; nearly all actives have a fitted effect of over 50% in size
G9a block – blocks human histone lysine methyltransferase G9a. Q96KQ7. G9a H3K9 monomethylation, AlphaScreen, 2 h. Potency, µM (series often up to 102 µM), inactives show at the highest dose activity, negative = inhibition, most hits filed as inhibitors. hit rate 8.8% among 350,000. AID 504332; also: potency is read from the fitted curve at half-maximal effect; % is scaled to controls: 0 for no effect and ±100 for the full control effect; nearly all actives have a fitted effect of over 75% in size
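Signal arises when biotinylated H3K9 peptide, once monomethylated, bridges streptavidin donor and antibody-captured acceptor beads. Enzyme at 20 nM was preincubated 15 min with test compounds; peptide 500 nM and SAM 20 uM then reacted for 2 h.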
BAZ2B block – blocks human BAZ2B | Potency, µM (titrated, usually from 114 µM), for the others: at the top dose activity change, negative = inhibition, hits mostly inhibitors | Q9UIF8 | AID 504333 | hit rate 4.4% among 360,000 | AlphaScreen BAZ2B-H3K14Ac peptide displacement; also: potency is read from the fitted curve at half-maximal effect; % is scaled to controls: 0 for no effect and ±100 for the full control effect; nearly all actives have a fitted effect of over 60% in size
Target sequence (Q9UIF8 whole entry, looked up): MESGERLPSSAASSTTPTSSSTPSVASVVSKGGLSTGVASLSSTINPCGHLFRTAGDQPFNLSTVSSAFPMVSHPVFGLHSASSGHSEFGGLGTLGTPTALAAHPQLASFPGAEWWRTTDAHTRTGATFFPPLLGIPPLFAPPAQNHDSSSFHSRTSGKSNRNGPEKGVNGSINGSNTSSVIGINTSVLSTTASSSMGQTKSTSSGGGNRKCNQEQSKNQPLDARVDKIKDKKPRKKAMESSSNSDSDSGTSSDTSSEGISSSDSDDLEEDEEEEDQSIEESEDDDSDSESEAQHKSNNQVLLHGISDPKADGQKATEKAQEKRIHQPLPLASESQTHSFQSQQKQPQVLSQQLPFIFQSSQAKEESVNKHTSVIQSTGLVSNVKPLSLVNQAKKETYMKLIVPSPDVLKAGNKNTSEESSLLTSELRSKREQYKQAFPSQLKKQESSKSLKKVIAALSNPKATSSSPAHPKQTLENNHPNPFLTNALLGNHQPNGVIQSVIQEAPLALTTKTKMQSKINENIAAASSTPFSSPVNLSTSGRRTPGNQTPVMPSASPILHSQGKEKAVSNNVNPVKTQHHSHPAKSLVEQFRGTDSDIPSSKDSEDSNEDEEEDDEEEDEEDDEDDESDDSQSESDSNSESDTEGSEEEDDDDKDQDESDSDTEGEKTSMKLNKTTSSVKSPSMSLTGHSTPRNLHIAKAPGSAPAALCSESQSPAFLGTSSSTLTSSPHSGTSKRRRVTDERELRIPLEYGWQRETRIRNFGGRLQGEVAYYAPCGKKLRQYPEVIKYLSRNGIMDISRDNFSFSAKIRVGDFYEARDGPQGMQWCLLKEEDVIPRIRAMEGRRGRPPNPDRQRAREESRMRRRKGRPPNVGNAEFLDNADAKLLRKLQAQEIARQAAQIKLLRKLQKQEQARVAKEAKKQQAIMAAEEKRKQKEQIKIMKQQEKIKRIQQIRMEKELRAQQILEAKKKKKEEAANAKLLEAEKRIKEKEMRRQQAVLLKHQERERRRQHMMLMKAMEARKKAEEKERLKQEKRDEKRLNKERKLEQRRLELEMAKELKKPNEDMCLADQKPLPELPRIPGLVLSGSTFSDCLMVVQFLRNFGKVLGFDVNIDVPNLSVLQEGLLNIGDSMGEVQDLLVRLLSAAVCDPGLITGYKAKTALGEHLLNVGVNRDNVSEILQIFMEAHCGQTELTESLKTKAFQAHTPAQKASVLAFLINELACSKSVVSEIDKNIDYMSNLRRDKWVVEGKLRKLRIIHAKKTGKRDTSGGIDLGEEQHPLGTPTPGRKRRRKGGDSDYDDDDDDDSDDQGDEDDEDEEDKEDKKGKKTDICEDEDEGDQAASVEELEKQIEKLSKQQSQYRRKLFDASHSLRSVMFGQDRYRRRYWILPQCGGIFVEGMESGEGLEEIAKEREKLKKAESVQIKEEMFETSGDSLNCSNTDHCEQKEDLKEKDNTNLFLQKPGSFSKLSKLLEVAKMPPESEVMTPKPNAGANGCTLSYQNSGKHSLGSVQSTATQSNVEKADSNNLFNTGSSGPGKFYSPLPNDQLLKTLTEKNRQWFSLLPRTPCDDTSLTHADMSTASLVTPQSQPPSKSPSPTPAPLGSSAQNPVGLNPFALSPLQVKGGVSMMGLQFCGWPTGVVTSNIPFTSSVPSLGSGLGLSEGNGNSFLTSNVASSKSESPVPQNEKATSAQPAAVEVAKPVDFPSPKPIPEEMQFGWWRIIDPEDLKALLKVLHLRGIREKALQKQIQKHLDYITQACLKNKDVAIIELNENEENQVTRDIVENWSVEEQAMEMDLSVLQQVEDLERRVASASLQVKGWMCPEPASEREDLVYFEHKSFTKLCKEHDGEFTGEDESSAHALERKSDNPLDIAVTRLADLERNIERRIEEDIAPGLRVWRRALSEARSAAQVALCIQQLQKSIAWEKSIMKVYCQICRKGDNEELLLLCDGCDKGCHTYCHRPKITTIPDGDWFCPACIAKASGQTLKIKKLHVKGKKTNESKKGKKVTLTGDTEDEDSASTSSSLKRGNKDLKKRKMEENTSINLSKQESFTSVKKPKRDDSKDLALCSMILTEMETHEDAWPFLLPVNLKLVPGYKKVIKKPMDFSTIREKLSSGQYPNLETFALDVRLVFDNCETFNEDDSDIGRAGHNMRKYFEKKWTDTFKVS
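Complex of BAZ2B and biotin-H3K14Ac (50 nM apiece) forms over 30 min at RT, then faces library compounds up to 110 uM for another 30 min; AlphaScreen beads added, 20 min dark incubation, luminescence read.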
Six1-Eya2 blk – Six1/Eya2 interaction inhibition | AlphaScreen GST-Six1/His-Eya2 binding, biochemical; hits give low values | activity change, % (no concentration beside the values) | hit rate 0.56% among 360,000; in the data active = activity change below about -65%; inconclusive = mostly about -30% to -63%; also: % is scaled to controls: 0 for no effect and ±100 for the full control effect
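Six1/Eya2 binding was read as AlphaScreen signal after compounds were pinned into GST-Six1 plus His-tagged Eya2 (5X stock 250/500 nM) in pH 8.0 Tris/NaCl/TCEP buffer, beads added, then incubated 1 h, 37 C, dark.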
HP1b binding inh – inhibitors of HP1-beta chromodomain binding to methylated histone tails. P83916. AlphaScreen HP1-beta / biotin-H3K9me3 peptide binding. AID 540317. hit rate 0.56% among 390,000. Potency, µM (highest dose often 114 µM), for the others: at the highest dose activity change, negative = inhibition, actives largely listed as inhibitors; also: potency is read from the fitted curve at half-maximal effect; nearly all actives have a fitted effect of over 70% in size
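AlphaScreen: HP1-beta (50 nM) preformed 30 min with biotin-H3(1-18)K9me3 peptide (50 nM) in PBS pH 7.4, 0.01% Tween-20. Compound added for 30 min at RT, then streptavidin donor/nickel chelate acceptor beads (10 ug/mL) for 30 min.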
Active calls of the source: *; ? = inconclusive; . = not tested or not shown; [ ] = dose if it differs, or a comment. Rows were chosen to be rich in hits. Some 10% of all compounds tested hit in one or more screens of this group. Unless noted, calls follow the shape of the dose curve; as a rule, active = well fitted inhibition curve with a large enough effect; inconclusive = small, poorly fitted or top-dose-only effect; inactive = no such curve, though single readings can be large or run the other way.

SMILES	CtBP-E1A inh	JMJD2A Tudor	G9a block	BAZ2B block	Six1-Eya2 blk	HP1b binding inh
CC(C)(C)OC(=O)N1CCc2nc(N3CCN(c4ncccn4)CC3)ncc2C1	.	9.1%	6.6%[59 µM]	0.9%	.	44.2%
O=C1Nc2cc(Cl)cnc2N2CCCC12 (stereo unspecified)	-6.4	-35.2%	8.91µM*	-1.7%	-7.5	13.4%
CCCNC(=O)c1ccc(C2SCC(=O)N2CCc2ccccc2)cc1 (stereo unspecified)	-1.5	-15.9%	44.7µM*	2.3%	2.4	17.8%
O=c1[nH]c(-c2ccccc2)cs1	-1.9	-12.2%	-0.2%[59 µM]	-6.4%	-0.1	10.2%
Cn1c(=O)c(Nc2ccc(Cl)cc2)c2c3c(cccc31)C(=O)c1ccccc1-2	.	-27.8%[11.4 µM]	22.4µM*	?	-3.0	?
O=C(O)CCN1C(=O)/C(=C2\C(=O)N(Cc3ccc(F)cc3)c3ccccc32)SC1=S	1.1	25.1µM*	15.8µM*	2.51µM*	-4.4	28.2µM*
CCOC(=O)c1sc2ccccc2c1S(=O)(=O)N1CCN(c2cccc(C)c2C)CC1	.	-14.3%	1.1%[59 µM]	-16.9%	.	12.4%
COc1cccc(C(=O)N2CCOCC2)c1	0.0	5.2%	0.0%	-8.4%	19.6	28.4%
COc1cc2c(ccc3cc(OC)c(OC)c(O)c32)cc1O	0.1	10µM*	?	7.08µM*	?	?
Cc1ccc(OCCCN2CCOCC2)cc1	-10.1	10µM*	39.8µM*	?	1.9	?
CN1Cc2cccc3c2C(Cc2ccccc2S3)C1 (stereo unspecified)	-0.6	10µM*	?	-7.6%	-12.7	22.4%
Cc1ccc(-c2csc3ncn(CC#N)c(=O)c23)cc1C	-21.7	50.1µM*	?	50.1µM*	-10.8	?
CCOc1ccc(C2c3[nH]c4ccccc4c3CCN2C(=O)Cn2cncn2)cc1 (stereo unspecified)	-12.2	?	.	?	-9.6	8.7%
Cc1ccc(-n2c(O)c(/C=N/n3cnnc3)c3ccccc3c2=O)cc1	-4.8	56.2µM*	?	50.1µM*	-3.3	-4.0%
O=C(N/N=C/c1cc2c(cc1[N+](=O)[O-])OCO2)c1ccccn1	11.3	?	.	.	-5.6	41.9%
CCOc1ccc(CNC(=O)Cc2ccc(NC(=O)N3CCSc4ncccc43)cc2)cc1	.	-8.3%	-5.8%[59 µM]	-16.5%	.	24.8%
CC1=NN(c2ccccc2)C(=O)C1=Cc1ccccc1	-5.2	.	.	.	-15.0	.
COC(=O)c1ccc(/C=N/N2CCN(Cc3ccc(Cl)cc3)CC2)cc1	-19.5	-10.4%	-8.4%	-33.5%	-6.1	36.3%
CCOc1ccc(CN2CCN(S(=O)(=O)c3ccc(NC(C)=O)cc3)CC2)cc1OC	-3.6	22.4µM*	6.31µM*	50.1µM*	-5.8	?
CC(C)(C)C(=O)Nc1cc(S(=O)(=O)N2CCCCC2)ccc1N1CCCCC1	1.6	-20.6%	39.8µM*	1.8%	-5.1	28.2%
COc1ccc(-c2nc3c4ccccc4n(CC(=O)Nc4cc(F)ccc4F)c(=O)n3n2)cc1	.	-14.9%	-16.3%[59 µM]	-7.5%	.	25.0%
O=C1C=CC(=O)N1c1ccc(O)cc1	-5.1	39.8µM*	1µM*	-4.6%	-9.0	?
CCOc1ccc(NC(=O)/C(C=Nc2ccccc2)=C(\C)O)cc1	4.3	?	44.7µM*	-15.5%	-11.7	-14.9%
O=C(Nc1ccc(OC(F)(F)F)cc1)c1ccccc1-n1cnnn1	1.0	-14.9%	.	.	-0.1	29.8%
Cc1ccc(N2CC(NC(=O)CCc3ccccc3)CC2=O)cc1 (stereo unspecified)	.	-1.9%	5.1%[59 µM]	0.2%	.	22.5%
CCOC(=O)Cc1nnc(NC(=O)C(CC)Sc2nnc3c4ccccc4n(C)c3n2)s1 (stereo unspecified)	-71.0*	-12.3%	1.1%[59 µM]	3.0%	?	4.7%
O=C(N/N=C/c1cn(-c2cccs2)nc1-c1ccccc1)c1ccccc1Br	-27.1	-26.4%	5.4%	-2.9%	-14.1	27.9%
CCCCN1CCc2nc(Nc3ccc(OC)cc3OC)ncc2C1	.	?	-8.5%[59 µM]	?	.	-3.1%
O=C(N/C(=C\c1ccco1)C(=O)N1CCOCC1)c1ccco1	1.3	-5.5%	31.6µM*	3.9%	-2.6	20.1%
